Measurements as given in ChEMBL document CHEMBL4513216, “Probing the Open Global Health Chemical Diversity Library for Multistage-Active Starting Points for Next-Generation Antimalarials” (ACS Infect Dis, 2020).
Screen size: about 69,000 compounds; about 8,600 (12%) showed an effect of 50% or more. This excerpt belongs to a sample that is enriched for strong results.

These compounds were tested on Plasmodium berghei (assay: Screen against P. berghei liver stage (PbLuc), transformed with Luciferase, at 10uM). Settings: tested at 10 uM.
Format: functional, HepG2
`Cc1ccc(CN2CCC3(CCCN(S(C)(=O)=O)C3)C2)o1` (stereo unspecified) showed an INHIBITION of 24.9%. With `CN1C[C@@H](C(=O)NC(C)(C)C)[C@@]2(CCc3ccccc3C(=O)N2)C1` the INHIBITION was 16.5%. `CNC(=O)C1(c2cnccn2)CCCN1C(=O)c1ncccc1C` (stereo unspecified) gave an INHIBITION of 19.6%. With `COc1ccccc1C(O)CNC(=O)NCc1cc[nH]n1` (stereo unspecified) the INHIBITION was 26.4%. With `COc1ccccc1N1CCC(CNCc2cccc(C#N)c2)C1` (stereo unspecified) the INHIBITION was 53.3%. `Cc1noc(C)c1CNC(=O)Nc1ccc(N2CCOC(C)C2)cc1` (stereo unspecified) was tested, and the INHIBITION was 5.94%. Work on `CC(=O)N1CC(=O)N(c2ccccc2)CC12CCN(Cc1cccs1)C2` (stereo unspecified) yielded an INHIBITION of 6.38%. `CC(=O)N(Cc1ncc(C)o1)C1CCN(CCn2cccn2)C1` (stereo unspecified) showed an INHIBITION of 40.8%. Compound `CS(=O)(=O)NC[C@]12COC[C@H]1CN(CC1CCCC1)C2` has an INHIBITION of 6.82%. Compound `CC(C)NC(=O)CCCn1cnc2ccccc2c1=O` has an INHIBITION of 10.5%. `Cc1nc2c(c(N3CCCC(OCc4ccccn4)C3)n1)CCNCC2` (stereo unspecified) was tested, and the INHIBITION was 73%. In the case of `CC(=O)N1CCC(Cc2cnc(-c3c(C)nn(C)c3C)cn2)CC1`, the INHIBITION is reported as -26.2%. Compound `CC(=O)N1CCC(c2cc(C(F)(F)F)nc3nccn23)CC1` has an INHIBITION of 61.9%. For `CN1CCN(Cc2cn3c(n2)CN(Cc2ccc(F)cc2)CC3)CC1`, the INHIBITION was -17.7%. In the case of `COc1cc(N2CCC3(CCN(Cc4nccs4)CC3)C2)ncn1`, the INHIBITION is reported as 91.9%. For `CC(O)CN1CCC(CNCc2ccc(OC(F)(F)F)cc2)CC1` (stereo unspecified), the INHIBITION was 44.7%. `CC(c1ccco1)N(C(=O)CNc1ccc(C#N)cc1)C1CC1` (stereo unspecified) was tested, and the INHIBITION was 21.5%. `Cc1nc(N(C)C)ncc1C(=O)N[C@H]1Cc2ccccc2[C@@H]1N` was tested, and the INHIBITION was 2.7%. Compound `CC(=O)N1CCCC1c1nc(N(C)C)ncc1-c1ccccc1` (stereo unspecified) has an INHIBITION of 1.62%. `CS(=O)(=O)c1cccc(C(N)c2ccccc2)c1` (stereo unspecified) was tested, and the INHIBITION was -19.4%. With `O=C(NCc1nncn1-c1ccccc1)C1CCCC1` the INHIBITION was 11.9%. In the case of `COc1cccc(-c2noc(C3CCN(Cc4ccccc4C)C3)n2)c1` (stereo unspecified), the INHIBITION is reported as 45.6%. `CS(=O)(=O)NC[C@]12COC[C@H]1CN(C(=O)C1CC(F)(F)C1)C2` gave an INHIBITION of 57.5%. With `CCN(CC(=O)N(C)C)C(=O)c1ccc(-c2nc(C)cs2)cc1` the INHIBITION was 30.9%. Work on `Cc1nc2c(C)cccc2cc1C(=O)N1CCC2(CCNCC2)CC1` yielded an INHIBITION of 47.7%. `O=S(=O)(c1cncc(F)c1)N1CCC2(CCCCC2)C1` was tested, and the INHIBITION was 19.3%. Work on `CC(NC(=O)c1ccnc(C2CC2)n1)C1(N2CCOCC2)CCCC1` (stereo unspecified) yielded an INHIBITION of -20.3%. `Cc1ccc(CN2CCc3c(C(=O)N(C)C)nn(C)c3C2)s1` showed an INHIBITION of 8.47%. `O=C(COc1cccc(F)c1)N1CCCCC1c1ccn2ccnc2n1` (stereo unspecified) was tested, and the INHIBITION was 1.11%. `O=C(C[C@@H]1COC[C@H]2CN(Cc3cccnc3)C[C@@H]12)NCC1CC1` was tested, and the INHIBITION was 54.4%. Compound `Cc1noc(C2CCC3(CCN(C(=O)c4cc(C5CC5)on4)CC3)O2)n1` (stereo unspecified) has an INHIBITION of 7.53%. With `CC(NC(=O)NCCCN(C)S(C)(=O)=O)c1ccncc1` (stereo unspecified) the INHIBITION was 1.77%. With `O=C(N1CCOCC1)[C@@]12CCO[C@@H]1CCN(C1CCC1)C2` the INHIBITION was 16.8%. `CC(NC(=O)CNS(C)(=O)=O)c1ccccc1Oc1ccccc1` (stereo unspecified) was tested, and the INHIBITION was 37.1%. `Cc1noc(C)c1CN1CCc2c(CNc3nccs3)n[nH]c2C1` gave an INHIBITION of 46.6%. Work on `Cc1cc(N2CCOC(c3ccc(N(C)C)cn3)C2)nc(N)n1` (stereo unspecified) yielded an INHIBITION of -0.6%. `Cc1nc(CN2CCN(C(=O)NC(C)c3cccnc3)CC2)cs1` (stereo unspecified) gave an INHIBITION of 41.5%. For `Cc1nc(CNC(=O)NCC(O)c2ccc(F)cc2)cs1` (stereo unspecified), the INHIBITION was 33.8%. `Cn1cc(CN2CC[C@H]3OCC[C@@H](C(=O)NCc4ccco4)[C@@H]3C2)cn1` showed an INHIBITION of 5.96%. Work on `Cc1cnn(CCNCc2nnc(-c3ccc(F)cc3)o2)c1` yielded an INHIBITION of -35.7%. `CC(C)(C)c1nc(CN(Cc2cccnc2)C2CN3CCC2CC3)no1` (stereo unspecified) gave an INHIBITION of 54.8%. With `CC(C)C(=O)NC1CC2(CCN(CC(=O)N(C)C)CC2)c2ccccc21` (stereo unspecified) the INHIBITION was 60.2%. In the case of `CCc1nc2c(s1)C(N(C)C(=O)c1cc[nH]n1)CCC2` (stereo unspecified), the INHIBITION is reported as 28.6%. `Cn1cc(-c2csc(N3CCSCC3)n2)cn1` gave an INHIBITION of -42.1%. In the case of `CC(C)Oc1ccccc1CNC(=O)N(C)C(C)CS(C)(=O)=O` (stereo unspecified), the INHIBITION is reported as 33.2%. Work on `Cc1ccc(C(=O)N2CCSCC2)cc1N1CCNC1=O` yielded an INHIBITION of 48.5%. `Cc1ccsc1CN1CC[C@H]2OCC[C@@]2(C(=O)N2CCCO2)C1` was tested, and the INHIBITION was 37.2%. Work on `Cn1cnc2c1CCN(Cc1cccc(C(=O)N3CCCCC3)c1)C2` yielded an INHIBITION of -40.01%. Work on `CC(C)Cc1nc(CN2CCCC2Cn2cncn2)no1` (stereo unspecified) yielded an INHIBITION of 9.85%. Work on `COCCN1C(=O)[C@@H]2CC[C@H]1CN(Cc1nnc(C3CC3)o1)C2` yielded an INHIBITION of 16.2%. `O=C(NCC(F)(F)F)C1=NOC2(CCCNC2)C1` (stereo unspecified) gave an INHIBITION of 52.9%. `CCN1C[C@@H]2[C@@H](OC)CCN(C(=O)Cc3ccsc3)[C@@H]2C1` gave an INHIBITION of 11.2%. `O=C(Nc1ccc(CCN2CCC(O)CC2)cc1)C1CCCCC1` gave an INHIBITION of 29.2%. `Fc1cnc(N2C[C@H]3CCC[C@@]3(COc3ccccn3)C2)nc1` showed an INHIBITION of 76.6%. For `CC(C)C(C(=O)N1CCC2(CC1)CN(C)C(=O)O2)c1ccccc1` (stereo unspecified), the INHIBITION was 56.3%. Work on `CC(C)Sc1ccc(C(C)NC(=O)CNS(C)(=O)=O)cc1` (stereo unspecified) yielded an INHIBITION of 38%. `O=C(CNC1CCc2ncnn2C1)NCCc1cccs1` (stereo unspecified) showed an INHIBITION of 12.3%. Compound `Cc1cccc(SC2CCN(C(=O)CCCS(N)(=O)=O)CC2)c1` has an INHIBITION of 32.8%. With `CN1CCC(c2n[nH]cc2-c2ccnc(N)c2)C1` (stereo unspecified) the INHIBITION was 16.05%. For `CN1Cc2ccccc2N(CC(O)C(F)(F)F)CCC1=O` (stereo unspecified), the INHIBITION was 18.4%. For `CCc1nccn1CC(=O)N1C[C@@H]2CC[C@H]1CN(S(=O)(=O)N(C)C)C2`, the INHIBITION was 17%. Compound `Cc1sc2ncc(-c3ccnc(NC4CCN(C)CC4)n3)c(=O)n2c1C` has an INHIBITION of 24.8%. `O=C(CN1CCCC(Cn2cncn2)C1)NCCC1=CCCCC1` (stereo unspecified) showed an INHIBITION of 37.9%. `COCC(=O)N[C@H](C(=O)NC(C)c1cc(C)ccc1C)C(C)C` (stereo partly specified) gave an INHIBITION of 57.4%. For `CC(C)(C)CN(CCC#N)C(=O)Nc1cccc(N2CCNC2=O)c1`, the INHIBITION was -45.2%. In the case of `CC(=O)N1N=C(c2cccs2)OC1C(=O)NCc1ccc(C)o1` (stereo unspecified), the INHIBITION is reported as 53%.
